In PubChem BioAssay (NCI):
The panel holds about 79,000 compounds, 15% with a hit somewhere; the sample as a whole holds those more often. Calls of active or inactive are those of the source. Cut-off read from the data, not from the text of the source: active = growth inhibition above about 70%; inactive = the rest.

What was measured:
[1] = NCI Yeast Anticancer Drug Screen. Data for the wt1 strain (AID 149);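 note: 0% = growth of vehicle-treated wt1 cultures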; conditions: S. cerevisiae wt1 strain (SPY 50644) growth inhibition, hits give high values
Procedure, shortened: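 wt1 strain grown with compound or vehicle; inhibition taken from the growth difference.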

[2] = NCI Yeast Anticancer Drug Screen. Data for the rad50EPP+ strain (AID 151);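 note: 0% = growth of vehicle-treated control cultures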; conditions: S. cerevisiae rad50 mutant strain, hits give high values
Procedure, shortened: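 Genetically defined yeast (rad50EPP+, DNA damage repair alteration) is grown with compound, and inhibition of growth is expressed relative to vehicle-treated controls.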

[3] = NCI Yeast Anticancer Drug Screen. Data for the rad50 strain (AID 155);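 note: 0% = growth of vehicle-only cultures of the same strain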; conditions: S. cerevisiae rad50 strain growth inhibition, hits give high values
Procedure, shortened: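 DNA repair mutant yeast, compound exposure, growth read-out; inhibition is taken relative to vehicle.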

[4] = NCI Yeast Anticancer Drug Screen. Data for the mec2-1 strain (AID 157); conditions: S. cerevisiae mec2-1 strain, hits give high values
Procedure, shortened: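 Each compound was tested on mec2-1 yeast, a strain altered in DNA damage repair or cell cycle control. Growth inhibition is reported relative to vehicle.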

[5] = NCI Yeast Anticancer Drug Screen. Data for the rad14 strain (AID 159);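 note: 0% = growth of vehicle-treated control cultures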; conditions: S. cerevisiae rad14 strain growth inhibition, hits give high values
Procedure, shortened: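 DNA repair-defective yeast, compound-exposed; % growth inhibition derived by comparison with vehicle-treated controls.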

[6] = NCI Yeast Anticancer Drug Screen. Data for the sgs1 mgt1 strain (AID 161);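 note: 0% = growth of cultures given vehicle only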; conditions: S. cerevisiae sgs1 mgt1 strain, hits give high values
Procedure, shortened: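 Read-out: growth inhibition vs vehicle controls. Cells: mutant yeast strain deficient in DNA damage repair.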

[7] = NCI Yeast Anticancer Drug Screen. Data for the CLN2oe strain (AID 163);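 note: 0% = growth of vehicle-only control cultures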; conditions: S. cerevisiae CLN2oe strain, hits give high values
Procedure, shortened: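 First, the altered yeast strain was treated with each compound; second, its growth was measured; finally, inhibition was derived by comparison with vehicle controls.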

[8] = NCI Yeast Anticancer Drug Screen. Data for the cln2 rad14 strain (AID 165);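 note: 0% = growth equal to vehicle treated cultures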; conditions: S. cerevisiae cln2 rad14 strain, hits give high values
Procedure, shortened: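 Test compounds were added to cln2 rad14 yeast cultures; inhibition of growth was then determined by comparison with vehicle treatment.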

[9] = NCI Yeast Anticancer Drug Screen. Data for the bub3 strain (AID 167); conditions: S. cerevisiae bub3 mutant strain, hits give high values
Procedure, shortened: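 In this screen, a yeast mutant lacking normal mitotic checkpoint function is challenged with compound. Relative growth versus vehicle gives the inhibition value.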

[10] = NCI Yeast Anticancer Drug Screen. Data for the wt2 strain (AID 169);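 note: 0% = growth of vehicle-treated yeast cultures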; conditions: S. cerevisiae wt2 strain growth inhibition, hits give high values
Procedure, shortened: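 The panel's yeast strains carry defined changes in DNA repair or cell cycle genes. Each strain is grown with compound, and growth loss is scored relative to vehicle.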

[11] = NCI Yeast Anticancer Drug Screen. Data for the mlh1 strain (AID 171);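 note: 0% = growth of vehicle-treated control cultures of the same strain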; conditions: S. cerevisiae mlh1 strain growth inhibition, hits give high values
Procedure, shortened: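 Inhibition values reflect reduced yeast growth in the presence of compound, referenced to vehicle controls, using a strain chosen for its alteration in DNA repair or cell cycle control.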

[12] = NCI Yeast Anticancer Drug Screen. Data for the mlh1 rad18 strain (AID 175); conditions: S. cerevisiae mlh1 rad18 strain growth inhibition, hits give high values
Procedure, shortened: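 Inhibition values reflect reduced growth of mutant yeast versus vehicle-treated controls following compound exposure; the mutations affect DNA damage repair.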

[13] = NCI Yeast Anticancer Drug Screen. Data for the rad18 strain (AID 177); conditions: S. cerevisiae rad18 mutant growth inhibition, hits give high values
Procedure, shortened: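 Steps: expose repair-mutant yeast to compound; measure growth; express as inhibition relative to vehicle control.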

[14] = NCI Yeast Anticancer Drug Screen. Data for the mgt1 strain (AID 153); conditions: S. cerevisiae mgt1 mutant growth inhibition, hits give high values
Procedure, shortened: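 In the mgt1 strain, test compounds were added and growth inhibition was determined relative to vehicle-treated controls.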

[15] = NCI Yeast Anticancer Drug Screen. Data for the sgs1 strain (AID 173);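 note: 0% = growth of vehicle-only control cultures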; conditions: S. cerevisiae sgs1 mutant, hits give high values
Procedure, shortened: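 Vehicle-treated cultures served as reference for growth inhibition of a yeast strain altered in DNA damage repair or cell cycle control after compound exposure.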

[16] = at 5.0 µM (retest, dose inferred, filed as 0.5)
[17] = at 50.0 µM (retest, dose inferred, filed as 5.0)

Measured: growth inhibition

CC1CC(C)CC(C)C(O)/C(C#N)=C/C=C/CC(C2CCCC2C(=O)O)OC(=O)CC(O)C(C)C1 (stereo unspecified)
active: [1]; at 1.2 µM 97% | [1]; at 3.7 µM 99% | [1]; at 11.0 µM 99% | [1]; at 33.0 µM 99% | [1]; at 100.0 µM 98% | [2]; at 33.0 µM 93% | [2]; at 100.0 µM 97% | [3]; at 1.2 µM 94% | [3]; at 3.7 µM 97% | [3]; [16] 98% | [3]; at 11.0 µM 97% | [3]; at 33.0 µM 97% | [3]; [17] 98% | [3]; at 50.0 µM 92.6% | [3]; at 100.0 µM 97% | [4]; at 1.2 µM 96% | [4]; at 3.7 µM 98% | [4]; [16] 99% | [4]; at 11.0 µM 98% | [4]; at 33.0 µM 98% | [4]; [17] 99% | [4]; at 50.0 µM 94.5% | [4]; at 100.0 µM 98% | [5]; at 1.2 µM 98% | [5]; at 3.7 µM 98% | [5]; at 11.0 µM 98% | [5]; at 33.0 µM 99% | [5]; at 100.0 µM 98% | [6]; at 50.0 µM 93.7% | [7]; at 1.2 µM 86% | [7]; at 3.7 µM 96% | [7]; at 11.0 µM 97% | [7]; at 33.0 µM 97% | [7]; at 100.0 µM 97% | [8]; at 50.0 µM 92.4% | [9]; at 1.2 µM 93% | [9]; at 3.7 µM 98% | [9]; at 11.0 µM 98% | [9]; at 33.0 µM 98% | [9]; at 50.0 µM 93.3% | [9]; at 100.0 µM 98% | [10]; at 1.2 µM 90% | [10]; at 3.7 µM 100% | [10]; at 11.0 µM 99% | [10]; at 33.0 µM 99% | [10]; at 100.0 µM 98% | [11]; at 1.2 µM 90% | [11]; at 3.7 µM 98% | [11]; at 11.0 µM 98% | [11]; at 33.0 µM 98% | [11]; at 100.0 µM 98% | [12]; [16] 98% | [12]; [17] 98% | [12]; at 50.0 µM 91.6% | [13]; at 1.2 µM 96% | [13]; at 3.7 µM 97% | [13]; at 11.0 µM 98% | [13]; at 33.0 µM 97% | [13]; at 100.0 µM 97%
inactive: [2]; at 1.2 µM -17% | [2]; at 3.7 µM 21% | [2]; at 11.0 µM 68% | [6]; [16] 15% | [6]; [17] 2% | [8]; [16] 8% | [8]; [17] -20% | [9]; [16] 10% | [9]; [17] -7%

Cc1c2ccccc2cc2ccccc12
inactive: [2]; at 1.2 µM 52% | [14]; at 1.2 µM -2% | [14]; at 3.7 µM 19% | [3]; at 1.2 µM 4% | [3]; at 3.7 µM 36% | [3]; [16] 16% | [4]; at 1.2 µM -2% | [4]; at 3.7 µM 14% | [4]; [16] 35% | [4]; at 11.0 µM 61% | [6]; [16] 34% | [7]; at 1.2 µM 9% | [7]; at 3.7 µM 29% | [8]; [16] 51% | [9]; at 1.2 µM -3% | [9]; at 3.7 µM 7% | [9]; [16] 58% | [9]; at 11.0 µM 49% | [10]; at 1.2 µM -4% | [10]; at 3.7 µM -1% | [10]; at 11.0 µM 63% | [11]; at 1.2 µM 8% | [11]; at 3.7 µM 27% | [15]; at 1.2 µM -14% | [15]; at 3.7 µM 20% | [12]; [16] 65%
active: [2]; at 3.7 µM 84% | [2]; at 11.0 µM 96% | [2]; at 33.0 µM 98% | [2]; at 100.0 µM 98% | [14]; at 11.0 µM 73% | [14]; at 33.0 µM 99% | [14]; at 100.0 µM 99% | [3]; at 11.0 µM 83% | [3]; at 33.0 µM 98% | [3]; [17] 98% | [3]; at 50.0 µM 98.3% | [3]; at 100.0 µM 98% | [4]; at 33.0 µM 99% | [4]; [17] 99% | [4]; at 50.0 µM 98.6% | [4]; at 100.0 µM 99% | [6]; [17] 99% | [6]; at 50.0 µM 98.4% | [7]; at 11.0 µM 82% | [7]; at 33.0 µM 99% | [7]; at 100.0 µM 99% | [8]; [17] 99% | [8]; at 50.0 µM 98% | [9]; at 33.0 µM 95% | [9]; [17] 99% | [9]; at 50.0 µM 98.2% | [9]; at 100.0 µM 99% | [10]; at 33.0 µM 98% | [10]; at 100.0 µM 99% | [11]; at 11.0 µM 86% | [11]; at 33.0 µM 99% | [11]; at 100.0 µM 99% | [15]; at 11.0 µM 97% | [15]; at 33.0 µM 99% | [15]; at 100.0 µM 99% | [12]; [17] 99% | [12]; at 50.0 µM 97.8%

CCC[CH2][Pb]([Cl])([CH2]CCC)[CH2]CCC
active: [3]; [16] 99% | [3]; [17] 98% | [3]; at 50.0 µM 88% | [4]; [16] 100% | [4]; [17] 99% | [4]; at 50.0 µM 92% | [6]; [16] 100% | [6]; [17] 99% | [6]; at 50.0 µM 92.2% | [8]; [16] 98% | [8]; [17] 98% | [8]; at 50.0 µM 91.2% | [9]; [16] 100% | [9]; [17] 98% | [9]; at 50.0 µM 89.9% | [12]; [16] 99% | [12]; [17] 98%

OC1(c2ccccc2)CC2CCC(C1)N2CCCC(O)(c1ccccc1)c1ccccc1 (stereo unspecified)
inactive: [1]; at 1.2 µM 1% | [1]; at 3.7 µM 1% | [1]; at 11.0 µM 2% | [1]; at 33.0 µM 6% | [1]; at 100.0 µM 24% | [2]; at 1.2 µM -5% | [2]; at 3.7 µM -3% | [2]; at 11.0 µM 0% | [2]; at 33.0 µM 2% | [2]; at 100.0 µM 5% | [3]; at 1.2 µM -6% | [3]; at 3.7 µM -15% | [3]; [16] -8% | [3]; at 11.0 µM -13% | [3]; at 33.0 µM 21% | [3]; [17] 6% | [3]; at 50.0 µM 33.2% | [3]; at 100.0 µM 62% | [4]; at 1.2 µM 0% | [4]; at 3.7 µM 1% | [4]; [16] -10% | [4]; at 11.0 µM 4% | [4]; at 33.0 µM 18% | [4]; [17] 10% | [4]; at 50.0 µM -2.2% | [4]; at 100.0 µM 37% | [6]; [16] -2% | [6]; [17] 44% | [7]; at 1.2 µM -4% | [7]; at 3.7 µM -5% | [7]; at 11.0 µM -2% | [7]; at 33.0 µM 12% | [7]; at 100.0 µM 49% | [8]; [16] 1% | [8]; [17] 52% | [8]; at 50.0 µM 2.55% | [9]; at 1.2 µM 0% | [9]; at 3.7 µM 0% | [9]; [16] 8% | [9]; at 11.0 µM 5% | [9]; at 33.0 µM 30% | [9]; [17] 67% | [9]; at 50.0 µM 53.7% | [10]; at 1.2 µM -1% | [10]; at 3.7 µM -1% | [10]; at 11.0 µM 1% | [10]; at 33.0 µM 17% | [11]; at 1.2 µM 1% | [11]; at 3.7 µM 1% | [11]; at 11.0 µM 3% | [11]; at 33.0 µM 23% | [15]; at 1.2 µM 1% | [15]; at 3.7 µM 3% | [15]; at 11.0 µM 3% | [15]; at 33.0 µM 38% | [12]; [16] -7% | [12]; [17] 26% | [12]; at 50.0 µM 53.5%
active: [6]; at 50.0 µM 71.8% | [9]; at 100.0 µM 80% | [10]; at 100.0 µM 80% | [11]; at 100.0 µM 80% | [15]; at 100.0 µM 89%
